± gives the standard deviation of the averaged measurements. In all, about 25,000 sequences were measured (“ln(normalized median fluorescence intensity)”: median about 8.9, highest 2% from about 10 on). The sample holds the highest values, similar sequences and a random draw of the others, so the mix is not that of the screen.
tested on: PfAP2-LT AP2 domain (GST-tagged); test: gcPBM binding intensity (ln(normalized median fluorescence intensity)); higher = stronger DNA binding
Summary of the method: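 GST-fused DNA-binding domains of P. falciparum, expressed in E. coli, were applied at about 25 μg on average for 1 h to an Agilent 4 × 180k array of primer-extended double-stranded 36-bp intergenic genomic probes and negative controls. Binding intensity is the highest Masliner-normalised natural-log median intensity across replicate spots of either probe orientation, measured with Alexa488 anti-GST antibody and a 488 nm scan.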

Row | Sequence | gcPBM binding intensity (ln)
1 | TACATACATACATACACACACATATAGATTTATATA [CACACA_site6999] | 9.48 ± 0.28
2 | ATAAAACAAAGACACACACACATACACAAAAAAAAA [CACACA_site7752] | 9.99 ± 0.42
3 | TAAATACTAATATGTACACACATATAGATATAGATT [CACACA_site7247] | 8.96 ± 0.38
4 | AAATAACACATATATACACACATATAACTATAATAT [CACACA_site7298] | 9.29 ± 0.4
5 | TATAATCATATATACACACACATATATATATATATA [CACACA_site2168] | 9.805 ± 0.05
6 | CCATAAAAAGGATACACACACACACGCACATATATA [CACACA_site6550] | 9.92 ± 0.11
7 | TGAATAAATCAAAGCACACATACACCCACATATATA [CACACA_site286] | 9.47 ± 0.24
8 | AATAAACATATATACACACACAAAAAAAAAAACATA [CACACA_site424] | 9.59 ± 0.5
9 | ACTTGTAAGAAACACACACACACACCCATATATATA [CACACA_site796] | 10.2 ± 0.16
10 | CCCACAGACGGACACACACACATATATATATATATA [CACACA_site4351] | 10.4 ± 0.22
11 | ATGTTATATTTTTTTATACACACTGGAATATATAAA [CACACA_site215] | 8.64 ± 0.34
12 | ATACACACATATATGTGTACATATACATATATATAT [XGTACX_site6744] | 9.88 ± 0.32
13 | TAATATAATCTGAGTGCACACAAATAAATAAACATA [CACACA_site8032] | 9.16 ± 0.44
14 | CTTTATATATATTGCGTGCACATTTTTTTTTTTTTT | 8.99 ± 0.53
15 | ATATTTTGTATAATCACACACACTATTCTTAAATAG [CACACA_site7270] | 9.23 ± 0.37
16 | AAAACAAACAGACACACACACATATATATATATATA [CACACA_site3655] | 10.4 ± 0.24
17 | TACAGATACGGACACACACACACACCCAGACAAAAA [CACACA_site4432] | 10.2 ± 0.46
18 | TACACGCAGAAACACACACACACACCCATATATATA [CACACA_site637] | 10.1 ± 0.28
19 | GTATATATGTATGTATGTACGTATATAGTTATGTAT [XGTACX_site6769] | 8.98 ± 0.3
20 | AAAAAAAACGGACACACACACATACAAAATATATAT [CACACA_site4910] | 9.99 ± 0.28
21 | CAGTGCCAAATTAGCACACACATATATACATGAATT [CACACA_site2814] | 9.3 ± 0.38
22 | AAAACAAAAGAATTCACACATATATATATATATATA [CACACA_site4777] | 10.1 ± 0.16
23 | TCTATACCTATTCTTACACACATATGTATTTATATA [CACACA_site4475] | 9.28 ± 0.46

Row | Sequence | gcPBM binding intensity (ln)
24 | AAGAAAAGCATAGATGCACACATATATATATATATA [CACACA_site8675] | 10.2 ± 0.32
25 | TATATATATATATTTACACACATTCATATAAATTCA [CACACA_site3532] | 9.04 ± 0.28
26 | AAAAAAAACATACATACACACACATAAATATATATA [CACACA_site8864] | 9.72 ± 0.23
27 | ATGGATAATAAGTTTACACACAAAAAAAAAGAAAAA [CACACA_site861] | 9.02 ± 0.57
28 | CACACGCACGAACACACACACACACGCATATAAATA [CACACA_site6302] | 10.2 ± 0.3
29 | AGGAATATAAAGTGCACACATAATTTGGGGGCAAAA [CACACA_site258] | 9.25 ± 0.44
30 | TTTCTGATATTTTTATATTTTCTTATATATATATAT [GTGCAC_negctrl_site652] | 8.77 ± 0.52
31 | AAAAATTTGGCATACACACACACACCCACACCCACA [CACACA_site587] | 10.03 ± 0.042
32 | ATTTTTTCTTATAAAAAAGAAAAAGAAAAAGAAAAA [CACACA_negctrl_site1216] | 8.02 ± 0.42
33 | TAAAAGGATACATATACACACATATATATATATATA [CACACA_site2791] | 9.72 ± 0.13
34 | ATATAATAAATATGTTGTACTATAAAAAATAGCCAT [XGTACX_site4710] | 8.78 ± 0.33
35 | CCTCCCATTTTTACACGTACACATTTAAAATAGACT [XGTACX_site5640] | 8.95 ± 0.21
36 | TTTTTTTTTTTTTTTACACACTATAGGGAAAAAAAA [CACACA_site1916] | 8.21 ± 0.37
37 | CCTTTTTTATTTACAACACACGTAAAGGTTCAAATA [CACACA_site1741] | 8.68 ± 0.42
38 | CACGCGCACGAACACACACACACACGCATATAAATA [CACACA_site7103] | 9.86 ± 0.33
39 | AAAAAAGCAATATGATGTACATTTACTTTGTGAAAG [XGTACX_site4450] | 8.73 ± 0.46
40 | AAACAAAAAATATATACACACTAAACATAAAAAAAA [CACACA_site4185] | 9.02 ± 0.46
41 | CACGCATACAGACACACACACACACGGATATAAATA [CACACA_site6445] | 10.2 ± 0.4
42 | CACATACAGACATACACACACATATATATTAATATA [CACACA_site546] | 9.56 ± 0.41
43 | TAAATACAGACATACACACATACACCCACATATATA [CACACA_site547] | 9.76 ± 0.38
44 | CGCGCACACGGACACACACACACACGGATATAAATA [CACACA_site7102] | 10 ± 0.4
45 | GATACAAAATGGGGAACACACACATATATATATATA [CACACA_site9278] | 10.1 ± 0.22
46 | AAAAAAAAAAAAAAAAAAAAAAAAAAATATATATAT [CACACA_negctrl_site271] | 8.74 ± 0.28

Source: the supplement of paper PMC11417369
